Drawing on PubChem BioAssay (NCI), this text covers growth for 38 compounds.

Compounds without any hit were thinned out: in the full panel of roughly 83,000, 20% have a hit.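 Step 1: grow cells in 96-well plates. Step 2: add test compound at a single concentration. Step 3: incubate 48 h. Step 4: record percent growth.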 Activity calls are given as the source filed them. Rule for the calls: active = growth percent below 10; inactive = the rest.

For one assay, the system named is SF-539 CNS. As to the kind of experiment: NCI-60 one-dose screen, 48 h (100 = growth as untreated, 0 = no growth, -100 = all killed). The conditions noted are these: 10 µM unless noted.
`C=CCOc1cccc(/C=C2\SC(=S)N(C3CC(=O)N(c4ccc(Br)cc4)C3=O)C2=O)c1` (stereo not drawn): the growth was 101% (inactive).
As for `CC(C)(C)c1ccc(-c2nnc(-c3nc4ccccc4nc3Cl)o2)cc1`, the growth is 93.8% (inactive).
On to `Nc1nc(-c2cccc([N+](=O)[O-])c2)c(N=Nc2ccc(Br)cc2)s1`, for which the growth is -98% (active).
Same read-out and setting: under `CCNC(=O)N1CCc2cc(OC)c(OCCc3ccc(OC)cc3)cc2C1c1ccc(OC)cc1C` (stereo not drawn) stands 6.35% (active); under `COc1ccc(-c2nc(C(Cl)Cl)nc3cc(-c4ccccc4)nn23)cc1`, 35.5% (inactive).

Another assay concerns UACC-257 melanoma. Described as above. The conditions noted are these: 10 µM unless noted.
Regarding `O=C(Nc1ccc2c(ccn2Cc2ccccn2)c1)c1ccnnc1`, the growth is 106% (inactive).
In the case of `N#C/C(=C\c1ccc(-c2ccc(Cl)cc2Cl)o1)c1ccc(F)cc1`, the growth is 104% (inactive).
As to `COc1ccc(/C(N)=N/C(N)=N/c2nc3ccccc3s2)cc1`, the growth was 98.5% (inactive).
For the compound `Nc1nc(-c2cccc([N+](=O)[O-])c2)c(N=Nc2ccccc2)s1`, the growth was 93.4% (inactive).
On to `CNC(=O)c1cc(Oc2ccc3nc(NC(=O)c4cc(N5CCOCC5)cc(C(F)(F)F)c4)sc3c2)ccn1`, for which the growth is 82.4% (inactive).
`C=C(C)[C@@H]1CC[C@]2(COP(=O)(OCC)OCC)CC[C@]3(C)[C@H](CC[C@@H]4[C@@]5(C)CCCNC(C)(C)[C@@H]5CC[C@]43C)[C@@H]12`: the growth was 29.1% (inactive).
The same measure, in the same setting: to `CCCn1cnc2c(c1=N)C(c1ccc(F)cc1)c1sc3c(CC)cccc3c1O2` (stereo not drawn) belongs 65.5% (inactive).
In the case of `CC1(C)[C@@H](O)CC[C@]2(C)[C@H]3CC[C@@H]4[C@H]5[C@H](C(=O)/C=C\c6ccc([N+](=O)[O-])cc6)CC[C@]5(O)CC[C@@]4(C)[C@]3(C)CC[C@@H]12`, the growth was 70.3% (inactive).
Consider `c1cc(-c2nc3ccc4[nH]ncc4c3c3c2CCCC3)[nH]n1`, for which the growth was 91.1% (inactive).
For the compound `O=C(CSc1nc2ccccc2c(=O)n1-c1ccccc1)Nc1ccc(-c2nc3ccc([N+](=O)[O-])cc3[nH]2)cc1`, the growth was 95.8% (inactive).
Turning to `C[C@@H](Nc1ncnc2ccc(-c3cnc(Cl)c(NS(C)(=O)=O)c3)cc12)c1ccccc1`, the growth was 60.9% (inactive).
For the compound `CC(=O)Nc1cccc(Nc2nc(N[C@H](C)c3ccccc3)c3ccccc3n2)c1`, the growth is 58.6% (inactive).
Take `COc1cc(-c2nn(C(C)(C)C)cc2-c2ccnc(NCCCNS(=O)(=O)c3cccc(F)c3)n2)ccc1Cl`: the growth was 97.4% (inactive).
Same read-out and setting: to `Cc1ccc2c(c1)C(=O)/C(=C/c1cccc(F)c1)S2` belongs 103% (inactive); to `CCCC(=O)NC(c1cccnc1)c1cc(C(C)(C)C)c2cccnc2c1O` (stereo not drawn), 4.98% (active); to `CCN(CC)CCn1c2ccc(O)cc2c2sc3cc(OC)ccc3c(=O)c21`, 80% (inactive).
Regarding `Cn1cc(-c2nc(N)nnc2-c2c[nH]c3ccccc23)c2cc(Br)ccc21`, the growth is 72.1% (inactive).
Take `C=C(C)[C@@H]1CC[C@]2(COCCCNCCC#N)CC[C@]3(C)[C@H](CC[C@@H]4[C@@]5(C)CC[C@H](OCCCNCCC#N)C(C)(C)[C@@H]5CC[C@]43C)[C@@H]12`: the growth was 61.5% (inactive).
For `CCNC(=O)N1CCc2cc(OC)c(OCCc3ccc(OC)c(N)c3)cc2C1c1ccc(C)cc1C` (stereo not drawn), the growth is 49.1% (inactive).
In the case of `CC1(C)CC[C@]2(C(=O)N3CCOCC3)CC[C@]3(C)C(=CC[C@@H]4[C@@]5(C)C/C(=C/c6ccccn6)C(=O)C(C)(C)[C@@H]5CC[C@]43C)[C@@H]2C1`, the growth is 59.6% (inactive).
As for `O=C(Nc1nc2ccc([N+](=O)[O-])cc2s1)Nc1ccccc1Br`, the growth is 30.4% (inactive).
As to `CC1=N[C@@H]2CN(C(=O)OC(C)(C)C)C[C@@H]2n2c1cc1ccccc1c2=O`, the growth was 108% (inactive).
On to `Cc1[nH]c(C(=O)Nc2ccccc2OCc2cccc(C(=O)N3CCC[C@@H](N)C3)c2)c(Cl)c1Cl`, for which the growth was -72.4% (active).
Still for that read-out and setting: to `Cc1cc(-c2ccc(Cl)cc2)n(Cc2nnc(SCC(=O)Nc3ccc(S(N)(=O)=O)cc3)n2-c2ccc([N+](=O)[O-])cc2)n1` belongs 98.5% (inactive); to `Cc1c(F)cc(C(N)=O)cc1NCC(=O)Nc1ccc([N+](=O)[O-])cc1`, 102% (inactive).
As for `COc1cc(-c2ccc3ncnc(NCc4ccccc4)c3c2)cnc1OC`, the growth was 75.7% (inactive).
As to `CCNC(=O)N1CCc2cc(OC)c(OCCc3ccc(OC)c(N)c3)cc2C1c1cc(C)c(C)cc1C` (stereo not drawn), the growth is 50% (inactive).
Take `O=C1[C@H]2Cc3c([nH]c4ccccc34)[C@@H](c3ccc(Br)cc3)N2C(=O)CN1C1CCN(CC2CCCCC2)CC1`: the growth is -60.2% (active).
With `COC(=O)c1ccc(NC2=C/C(=N/S(=O)(=O)c3ccc(C(=O)O)cc3)c3ccccc3C2=O)cc1`, the growth is -6.94% (active).
For the compound `COc1ccc(CCOc2cc3c(cc2OC)CCN(C(=O)NCc2cocn2)C3c2ccc(C)cc2C)cc1` (stereo not drawn), the growth is 38% (inactive).
Consider `Cc1ccc(C(=O)NN2C(=O)/C(=C/C=C/c3ccco3)SC2=S)cc1`, for which the growth was 91% (inactive).
Take `COc1ccc(/C=C/C(=O)c2cccc(NC(=O)CSc3nc4ccccc4c(=O)n3-c3ccccc3)c2)cc1OC`: the growth was 110% (inactive).
Turning to `C[C@H]1c2[nH]c3ccccc3c2C[C@H]2C(=O)N(CCCCCCC(=O)NO)CC(=O)N21`, the growth was 63% (inactive).
Consider `C=CCOc1cccc(/C=C2\SC(=S)N(C3CC(=O)N(c4ccc(Br)cc4)C3=O)C2=O)c1` (stereo not drawn), for which the growth is 108% (inactive).
Take `CC(C)(C)c1ccc(-c2nnc(-c3nc4ccccc4nc3Cl)o2)cc1`: the growth was 61.9% (inactive).
For `Nc1nc(-c2cccc([N+](=O)[O-])c2)c(N=Nc2ccc(Br)cc2)s1`, the growth was 0.3% (active).
Still for that read-out and setting: to `CCNC(=O)N1CCc2cc(OC)c(OCCc3ccc(OC)cc3)cc2C1c1ccc(OC)cc1C` (stereo not drawn) belongs 50.5% (inactive); to `COc1ccc(-c2nc(C(Cl)Cl)nc3cc(-c4ccccc4)nn23)cc1`, 4.58% (active).
